FBPA Giardia inh = qHTS Assay for Inhibitors of Fructose-1,6-bisphosphate Aldolase from Giardia Lamblia; hit rate 0.71% among 290,000; A8B2U2; Potency, µM (highest dose often 59.6 µM), for the others: at the top dose activity, negative = inhibition, usual class: inhibitors; purified Giardia FBPA; note: potency is the fitted concentration of half-maximal effect; % is set by controls: 0 for no effect and ±100 for the full control effect; nearly all actives have a fitted effect of over 55% in size
Target sequence (A8B2U2 whole entry, looked up): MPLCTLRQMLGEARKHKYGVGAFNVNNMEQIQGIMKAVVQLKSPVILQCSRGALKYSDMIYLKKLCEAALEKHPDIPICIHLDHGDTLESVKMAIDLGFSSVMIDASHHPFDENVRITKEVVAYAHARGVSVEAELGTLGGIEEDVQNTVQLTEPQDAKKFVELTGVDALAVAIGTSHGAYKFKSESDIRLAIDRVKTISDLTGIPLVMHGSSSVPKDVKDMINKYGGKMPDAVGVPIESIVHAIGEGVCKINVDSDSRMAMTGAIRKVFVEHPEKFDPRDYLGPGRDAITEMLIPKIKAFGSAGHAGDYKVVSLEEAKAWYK
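Giardia FBPA (40 nM reagent) was preincubated 10 min at RT with compound (up to 57.5 uM final), then substrate plus GAPDH/TPI/NAD/arsenate coupling system with diaphorase/resazurin was added; resorufin fluorescence (525/598 nm) was read after 20 min.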
NS1 inh = qHTS Assay for Inhibitors of Influenza NS1 Protein Function. Potency, µM (highest dose often 46.1 µM), for the others: at the highest dose activity, positive = more growth. hit rate 0.4% among 270,000. AID 2326, 2010; calls by dose curve; note: potency is the fitted concentration of half-maximal effect; actives are rising curves; nearly all actives have a fitted effect of over 50% in size
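Recovery from NS1-induced slow growth read by OD600 in budding yeast switched to galactose assay medium (pH 6.0, -URA) at 1:100 dilution. Compound 23 nl per well; the matching strain lacking NS1 serves as control.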
Cycloheximide cs = Cycloheximide Counterscreen for Small Molecule Inhibitors of Shiga Toxin | cell reporter, cycloheximide protein synthesis inhibition counterscreen | hit rate 12% among 300,000 | AID 2314, 2010 | max response, %; in the data active = max response mostly above about 13%, no sharp cut-off; inactive = mostly below about 14%; note: read at 38.3 µM for the half of the compounds with a filed dose; 0% is about no effect
Shiga inhibitor = A qHTS for Small Molecule Inhibitors of Shiga Toxin | hit rate 9.2% among 290,000 | Vero cells, Shiga toxin protein synthesis inhibition reporter | inhibition, % at 38.7 µM; in the data active = inhibition mostly above about 28%, no sharp cut-off; inactive = mostly below about 43%; note: 0% is about no effect
Pf growth 96h = Primary qHTS for delayed death inhibitors of the malarial parasite plastid, 96 hour incubation; P. falciparum luciferase reporter growth, 96 h; Potency, µM (titrated, usually from 28.7 µM), for the others: at the top dose activity change, negative = inhibition, usual class: inhibitors; hit rate 6.9% among 320,000; note: potency is the fitted concentration of half-maximal effect; % is set by controls: 0 for no effect and ±100 for the full control effect
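Plates of compound plus infected erythrocytes (2% hematocrit, 0.05% parasitemia final) incubate 96 hours, 37 C, 5% CO2. Detection reagent added; reduced luminescence from the parasites' luciferase reporter flags inhibition.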
Pf growth 48h = Primary qHTS for delayed death inhibitors of the malarial parasite plastid, 48 hour incubation | P. falciparum luciferase growth in erythrocytes, 48 h | Potency, µM (top dose mostly 28.7 µM), for inactives: at the highest dose activity change, negative = inhibition, actives largely listed as inhibitors | hit rate 5.9% among 310,000 | AID 504832, 2011; note: potency is the fitted concentration of half-maximal effect; % is set by controls: 0 for no effect and ±100 for the full control effect
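A one-generation exposure of luciferase-tagged malaria parasites in RPMI 1640/Albumax erythrocyte culture, 37 C and 5% CO2. Inhibition is inferred from decreased luminescence after adding detection reagent.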
* = called active by the depositor; ? = inconclusive; · = no result given; + = active, no number; [ ] = dose if it differs, or a comment. In the library only some 21% were active in any assay of this set; here they are far more common. Unless noted, calls come from the whole dose curve; as a rule, active = well fitted curve in the direction sought with a large enough effect; inconclusive = small, poorly fitted or top-dose-only effect, or another doubt; inactive = no such curve, though single readings can be large; an effect the other way counts as inactive or inconclusive.

SMILES	FBPA Giardia inh	NS1 inh	Cycloheximide cs	Shiga inhibitor	Pf growth 96h	Pf growth 48h
CCC(C)(C)NC(=O)/C=C/c1cccs1	4%	4%	11*	12	34%	17%
CN(CC(=O)Nc1ccc(Cl)c(Cl)c1)C(=O)CNC(=O)C1CCCCC1	·	·	·	·	1%	32%
COc1ccc(S(=O)(=O)N2CCOCC2)cc1NC(=O)c1ccncc1	·	·	·	·	?	-12%
O=C(NCc1ccccc1)C1=C[C@H](C2CC2)C[C@H](OCCCCO)O1	-1%	1%	-3	-8	23%	16%
COC(=O)c1ccccc1NC(=O)Cc1nc(-c2ccccc2)sc1-c1ccc(C)cc1	-11%	6%	33*	35*	?	?
COc1ccc(-c2cc(C(F)(F)F)n3nc(C(=O)N4CCCCC4)cc3n2)cc1	-3%	-45%	-2	9	35%	?
O=C(NC1CCCC1)c1n[nH]c2ccccc12	-12%	-1%	43*	54	48%	11%
COc1ccc(C(=O)/C=C/Nc2ccc([N+](=O)[O-])cc2)cc1	2%	7%	85*	114*	-4%	110%
O=C(c1cnccn1)N1CCC2(CC1)CN(c1cccc(-c3ccccc3)c1)C2	-6%	·	·	·	·	·
Cc1cccc(OCC(=O)Nc2ccc(N3CCN(C(=O)c4ccco4)CC3)cc2)c1	-2%	-3%	-2	17	4%	9.3µM*
CCOCCCn1c(=S)[nH]c2cc(C(=O)N3CCN(C)CC3)ccc2c1=O	-3%	11%	-5	-14	·	-1%
O=C(c1cc([N+](=O)[O-])ccc1Cl)N1CCN(c2ccccc2)CC1	5%	-8%	0	-12	-1%	29%
O=C(Cc1ccc(F)cc1)N1CCC(CC2CC(c3cccc(Br)c3)=NO2)(C(=O)NCC2CCCCC2)CC1 (configuration not stated)	-2%	6%	-3	-2	1.2µM*	?
N#CCC(=O)N/N=C\c1ccccc1OC/C=C/c1ccccc1	·	2%	50*	77*	62%	20%
C/C(=N/NC(=O)c1ccc(C)s1)c1cccnc1	-26%	-16%	34*	71*	0%	105%
CC1(C(=O)OCC(=O)Nc2ccccc2Cl)CC1(Cl)Cl (configuration not stated)	6%	-33%	18*	62*	14%	-22%
Cc1cc(C)n2cc(CSc3nc4ccccc4s3)nc2n1	-16%	-4%	36*	40*	-25%	108%
C#CCNC(=O)c1ccc(OCc2ccccc2)cc1Cl	7%	·	19	58*	149%	55%
O=C(CSc1nnc(CCc2nc3ccccc3[nH]2)n1-c1ccccc1)NCc1ccccc1	-6%	-15%	4	-1	10µM*	?
CCN(CC)C(=O)C(=O)N/N=C/c1cccs1	-3%	11%	8	-1	0%	39%
O=C(COC(=O)c1nc(Cl)ccc1Cl)NC1CCCCC1	·	·	·	·	-21%	14%
COCC1CCN(C(=O)c2cc(COc3ccc(-n4cncn4)cc3)on2)CC1	0%	6%	-2	-2	?	6%
Cn1cc(CNC(=O)c2cc(COc3ccc4c(c3)CCCC4)on2)cn1	5%	-17%	23*	16	?	-2%
O=C(c1cc2cc(F)ccc2[nH]1)N1CCC(Cc2ccccc2)CC1	-1%	1%	20	32	?	?
COc1ccc(C(=O)NC(=S)Nc2ccc3[nH]c(=O)[nH]c3c2)c(OC)c1	·	-11%	21*	35	18%	47%
SMILES	FBPA Giardia inh	NS1 inh	Cycloheximide cs	Shiga inhibitor	Pf growth 96h	Pf growth 48h
COc1ccc(CN(Cc2cc3cccc(C)c3n3nnnc23)C(=O)N2CCOCC2)cc1	0%	2%	-7	-4	41%	28%
FC(F)(F)c1nnc(-c2ccccc2)nc1Sc1ccccc1	6%	-17%	1	-2	13µM*	?
CCCC(=O)n1nc(-c2ccco2)nc1SCc1ccccc1	1%	-29%	43*	+	45%	39%
CCc1noc(C)c1C(=O)OCC(=O)Nc1nc(-c2ccc(F)c(F)c2)cs1	·	·	·	·	4%	?
C/C(=N/N1CCN(c2ccccn2)CC1)c1cccc([N+](=O)[O-])c1	2%	1%	15*	22	-13%	23%
O=C(c1cc2ccccc2cc1O)N1CCN(c2ccc([N+](=O)[O-])cc2)CC1	·	·	·	·	?	6.6µM*
CCN(C(=O)c1ccc(C(C)(C)C)cc1)c1nnc(Cn2nnc3ccccc32)s1	4%	-5%	-2	-16	120%	10µM*
Fc1ccc(Oc2nnnn2-c2ccccc2)cc1	9%	2%	0	2	35%	11%
COc1ccc(-c2noc(N3CCCC(C(=O)Nc4ccc(F)cc4F)C3)n2)cc1 (configuration not stated)	2%	-25%	14*	23*	9.3µM*	21%
CCSc1ncc(Cl)c(C(=O)Nc2ccc(S(=O)(=O)Nc3ncccn3)cc2)n1	·	3%	-2	-2	?	-15%
CC[n+]1cc(-c2ccccc2)nc(N2CCOCC2)n1	-14%	-15%	8	13	-15%	2.3µM*
COc1ccc(-c2cc3nc(C)cc(NCCO)n3n2)cc1	-18%	-4%	22*	24	4.7µM*	-28%
CCOc1ccc(NC(=O)c2cccnc2Cl)c([N+](=O)[O-])c1	-3%	-3%	26	-5	-8%	11%
Cc1nc(N2CCCCC2)c2c(C)c(C(=O)Nc3ccccc3C(F)(F)F)sc2n1	-13%	·	-5	41	?	9.3µM*
C[C@H](NC(=O)c1nc[nH]c1C(=O)NCCCCCNC(=O)OC(C)(C)C)C(=O)OCc1ccccc1	-22%	2%	-1	-8	0%	47%
CCOc1ccc(N/C=C/C(=O)c2ccc(OC)cc2)c([N+](=O)[O-])c1	0%	15%	39*	132*	135%	7%
COc1cc2c(cc1OC)CN(C(=O)CC1CC3CCC1C3)CC2 (configuration not stated)	-25%	-6%	5	13	2.6µM*	?

Bioassay records from PubChem.
